# Laboratory results reported in PubChem BioAssay (NCI).
# Compounds without any hit were thinned out: in the full panel of roughly 83,000, 20% have a hit.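 Treatment: one concentration, 48 hours, 96-well format. Scoring: percent growth, with anything below 10 considered active.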 The source made the active and inactive calls.
# System: BT-549 breast
# Assay: NCI-60 one-dose screen, 48 h (100 = growth as untreated, 0 = no growth, -100 = all killed)
# Settings: 10 µM unless noted
row,SMILES,growth
1,CN(C)Cc1cc(C(C)(C)C)cc(Br)c1O,114% (inactive)
2,COC(=O)c1ccc2c(c1)c1c(C)c3cnccc3c(C)c1n2C,-4.33% (active)
3,CN(C)CCCn1c2c(c3cnccc3c1=O)C(=O)c1ccccc1-2,6.92% (active)
4,O=C(NNc1nc2cc(F)ccc2n2c(CN3CCOCC3)ccc12)c1ccccc1,25.7% (inactive)
5,CCOC(=O)C/C(=N\Nc1cc(=O)[nH]c2ccc(OC)cc12)C(=O)OCC,110% (inactive)
6,COc1ccc(/C=C(/C(=O)N2CCNCC2)c2cc(OC)c(OC)c(OC)c2)cc1O,58.5% (inactive)
7,COC(=O)[C@]1(C)CCC[C@]2(C)[C@H]3C[C@@H]4[C@H]5[C@@H]6CC/C(=N\OCC/C(N)=N/O)[C@H]5[C@@]3(CC[C@H]21)CC4(C(C)C)O6,74.9% (inactive)
8,CC/C(=C(\c1ccc(Cl)cc1)c1ccc(OCCN2CCCCC2)cc1)c1ccc(O)cc1,58.3% (inactive)
9,CCN(CC)CCOc1ccc(/C(=C(\C)Cc2ccc(OC)cc2)c2ccc(OC(=O)NCc3ccccc3)cc2)cc1,77.4% (inactive)
10,O=[N+]([O-])c1c(O)c(Cl)cc(Cl)c1Cl,106% (inactive)
11,C=CC(=O)Nc1cccc(Oc2nccc(Nc3nnc(-c4ccc(Br)cc4)s3)n2)c1,109% (inactive)
12,O=S(=O)(Nc1ccc2ccccc2c1)c1ccc(-c2cnc(C3CC3)o2)cc1,62.6% (inactive)
13,CCCCCc1ccc(S(=O)(=O)Nc2ccc3nc(N)oc3c2)cc1,61.9% (inactive)
14,C=CCN=c1sc(-c2ccc3ccccc3c2)cn1NC(=O)c1cc2ccc1CCc1ccc(cc1)CC2,53.9% (inactive)
15,c1cc(OCCN2CCCCCC2)ccc1CNc1ccc2nc(CCC3CCCCC3)[nH]c2c1,76.5% (inactive)
16,CC1=C2CC/C(C)=C/CC[C@]3(C)O[C@H]3CC/C(C)=C/[C@H]2OC1,106% (inactive)
17,COc1ccc(C(O)c2cc3c(N)c(C(=O)Nc4cccc5ccccc45)sc3nc2C)cc1 (stereo not drawn),8.08% (active)
18,CCOc1ncc([N+](=O)[O-])c(OCC)n1,105% (inactive)
19,COc1ccc(C2[C@@H](Cl)C(=O)N2c2cc(OC)c(OC)c(OC)c2)cc1Cl (stereo partly drawn),-19.1% (active)
20,CS(=O)(=O)c1ccc(-c2nc3ccccc3n2CC(=O)N/N=C/c2ccccc2)cc1,95.9% (inactive)
21,CN1CCN(c2ccc(NC3=CC(=O)c4ncncc4C3=O)cc2)CC1,-90.9% (active)
22,Cn1c(=O)[nH]c(=O)c2nc3c(nc21)-c1ccccc1C3=O,104% (inactive)
23,COc1ccc(-c2cc(C(=O)N3N=C(c4ccc(N)cc4)CC3c3ccc(Cl)cc3)c3cc(OC)ccc3n2)cc1 (stereo not drawn),29.8% (inactive)
24,O=c1cc(CP(=O)(O)O)c2cc(O)c(-c3ccccc3)cc2o1,108% (inactive)
25,O=C1c2cccnc2C(=O)c2c1c(C(=O)OCCc1ccccn1)c1ccccn21,-35.2% (active)
26,Cc1cc(C(=O)CCCC(=O)c2cc(C)c(O)c(C)c2)cc(C)c1O,112% (inactive)

# System: MDA-MB-435 melanoma
# Assay: as above
# Settings: 10 µM unless noted
row,SMILES,growth
1,Cn1c(=O)c2[nH]c(SC/C(=N/O)c3ccc(Br)cc3)nc2n(C)c1=O,52% (inactive)
2,Cc1c2ncccc2nc2[nH]c3ccc(OCCN(C)C)cc3c12,36.8% (inactive)
3,COc1ccc(-c2cc(C(=O)N3N=C(c4ccc(N)cc4)CC3c3ccc(Cl)cc3)c3ccccc3n2)cc1 (stereo not drawn),-12.9% (active)
4,Cc1oc(-c2ccc(Cl)cc2)nc1C1=NN(C(=O)c2ccncc2)C(c2ccccc2)C1 (stereo not drawn),95.9% (inactive)
5,Nc1cc(C(=O)O)cc(-n2c(O)c(C=C3N=c4ccccc4=N3)sc2=S)c1,103% (inactive)
6,Nc1ncnc2c1N=C(c1ccc(F)cc1)CC(c1cccc(Nc3ccnc4cc(Cl)ccc34)c1)N2 (stereo not drawn),41.8% (inactive)
7,CCNC(=O)N1CCc2c(Br)c3c(c(OC)c2C1Cc1ccc(OC)cc1)OCO3 (stereo not drawn),-9.57% (active)
8,Nc1nc2ccccc2c2c(=O)c3cc(Cl)ccc3sc12,101% (inactive)
9,Cc1ccc(S(=O)(=O)c2nc(-c3ccccc3)oc2SCC(N)=O)cc1,105% (inactive)
10,CCCN(CCSSCCNc1nc(N(C)O)nc(N(C)O)n1)c1nc(N(C)O)nc(N(C)O)n1,95.1% (inactive)
11,COc1cc(C=C2C(=O)NC(=S)NC2=O)cc(CN2CCCC2)c1O,100% (inactive)
12,COC1/C=C/OC2(C)Oc3c(C)c(O)c4c(O)c(c(/C=N/N(c5ccccc5)c5ccccc5)c(O)c4c3C2=O)NC(=O)C(C)=C/C=C/C(C)C(O)C(C)C(O)C(C)C(OC(C)=O)C1C (stereo not drawn),67.9% (inactive)
13,CN(C)Cc1cc(C(C)(C)C)cc(Br)c1O,101% (inactive)
14,CN(C)CCCn1c2c(c3cnccc3c1=O)C(=O)c1ccccc1-2,3.83% (active)
15,O=C(NNc1nc2cc(F)ccc2n2c(CN3CCOCC3)ccc12)c1ccccc1,27.3% (inactive)
16,COC(=O)[C@]1(C)CCC[C@]2(C)[C@H]3C[C@@H]4[C@H]5[C@@H]6CC/C(=N\OCC/C(N)=N/O)[C@H]5[C@@]3(CC[C@H]21)CC4(C(C)C)O6,82.9% (inactive)

row,SMILES,growth
1,CC/C(=C(\c1ccc(Cl)cc1)c1ccc(OCCN2CCCCC2)cc1)c1ccc(O)cc1,2.07% (active)
2,CCN(CC)CCOc1ccc(/C(=C(\C)Cc2ccc(OC)cc2)c2ccc(OC(=O)NCc3ccccc3)cc2)cc1,40.7% (inactive)
3,O=S(=O)(Nc1ccc2ccccc2c1)c1ccc(-c2cnc(C3CC3)o2)cc1,-30.2% (active)
4,CCCCCc1ccc(S(=O)(=O)Nc2ccc3nc(N)oc3c2)cc1,50.3% (inactive)
5,C=CCN=c1sc(-c2ccc3ccccc3c2)cn1NC(=O)c1cc2ccc1CCc1ccc(cc1)CC2,67.5% (inactive)
6,c1cc(OCCN2CCCCCC2)ccc1CNc1ccc2nc(CCC3CCCCC3)[nH]c2c1,40.6% (inactive)
7,CC1=C2CC/C(C)=C/CC[C@]3(C)O[C@H]3CC/C(C)=C/[C@H]2OC1,98.7% (inactive)
8,COc1ccc(C(O)c2cc3c(N)c(C(=O)Nc4cccc5ccccc45)sc3nc2C)cc1 (stereo not drawn),-17.1% (active)
9,CCOc1ncc([N+](=O)[O-])c(OCC)n1,124% (inactive)
10,COc1ccc(C2[C@@H](Cl)C(=O)N2c2cc(OC)c(OC)c(OC)c2)cc1Cl (stereo partly drawn),-20.7% (active)
11,CS(=O)(=O)c1ccc(-c2nc3ccccc3n2CC(=O)N/N=C/c2ccccc2)cc1,97.2% (inactive)
12,CN1CCN(c2ccc(NC3=CC(=O)c4ncncc4C3=O)cc2)CC1,-90.3% (active)
13,Cn1c(=O)[nH]c(=O)c2nc3c(nc21)-c1ccccc1C3=O,100% (inactive)
14,COc1ccc(-c2cc(C(=O)N3N=C(c4ccc(N)cc4)CC3c3ccc(Cl)cc3)c3cc(OC)ccc3n2)cc1 (stereo not drawn),9.88% (active)
15,O=c1cc(CP(=O)(O)O)c2cc(O)c(-c3ccccc3)cc2o1,99.2% (inactive)
16,Cc1cc(C(=O)CCCC(=O)c2cc(C)c(O)c(C)c2)cc(C)c1O,101% (inactive)
